According to PubChem BioAssay AID504465 (National Center for Advancing Translational Sciences (NCATS), 2011):
Out of some 2,100 compounds screened, about 210 (10%) were called active. Roughly 53% stayed inconclusive and do not appear here. The list shows a part of the results. Values without a mark were called inactive. The call rests on the fitted dose curve; in most records, active means well fitted inhibition curve with a large enough effect; inconclusive means small, poorly fitted or top-dose-only effect, or effect the other way; inactive means no such curve, though single readings can be large or run the other way.

test: IN Cell qHTS Assay for Inhibitors of the mTORC1 Signaling Pathway in MEF (Tsc2-/-, p53-/-) Cells: Sytravon; details: phospho-rpS6 immunofluorescence, 24 h; series mostly up to 38.3 µM; activity, negative = inhibition: at the top concentration; further: nearly all actives have a fitted effect of over 60% in size
How it was run: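 Immunofluorescence of rpS6 phosphorylation (Ser235/236) in mouse embryonic fibroblasts lacking Tsc2 and p53, after 24 h compound exposure; Hoechst-normalized signal imaged, each well scored as % active cells relative to rapamycin (7.5 nM) and DMSO controls.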
Potency means the concentration at half of the fitted maximal effect.

Row | SMILES | activity, negative = inhibition [%] | Potency
1 | CCOC(=O)CSc1nc(-c2ccccc2)cc(C(F)(F)F)c1C#N |  | 9.27 µM (active)
2 | COc1ccc(-c2nc(S(=O)(=O)c3ccc(C)cc3)c(N3CCCCC3)o2)cc1 |  | 13.1 µM (active)
3 | Cc1ccc(NC(=O)c2cc(S(=O)(=O)N3CCc4ccccc43)ccc2F)cc1Cl | 6.25 | 
4 | COc1ccccc1C(=O)Nc1sc(Nc2ccccc2)nc1C(N)=O |  | 18.5 µM (active)
5 | Cc1cc(C)cc(OCC(=O)NCC(c2ccc(Cl)cc2)N2CCCCC2)c1 (stereo not drawn) | -24.5 | 
6 | O=C(Nc1ccc(F)cc1F)c1noc2c1CCc1ccccc1-2 | 19.6 | 
7 | Cc1ccccc1CNCCCSc1nnnn1-c1ccccc1 | -12.6 | 
8 | COc1cc(OC)cc(C(=O)Nc2cc3nn(-c4ccccc4)nc3cc2Cl)c1 | -26.8 | 
9 | CC1CCN(S(=O)(=O)c2ccc3nc(Nc4cccc(F)c4)ccc3c2)CC1 | -24.8 | 
10 | Cc1ccc(NC(=O)Cn2c(=O)c(CNc3ccccc3)cc3cc4c(cc32)OCCO4)cc1 | 0 | 
11 | COc1ccc(OC)c(NS(=O)(=O)c2ccc3c(c2)C(C)(C)C(=O)N3C)c1 | -4.35 | 
12 | COc1ccc(NC(=O)CCn2cnc3onc(-c4ccc(F)cc4)c3c2=O)cc1OC | -9.75 | 
13 | Cc1cccc(C(=O)Nc2c(C(=O)NCc3ccc(Cl)cc3)sc3nc(C)cc(C)c23)c1 | -100 | 
14 | Cc1ccc(NS(=O)(=O)c2cc(-c3cnc(C4CC4)o3)ccc2C)cc1Cl | -8.33 | 
15 | COc1ccccc1NC(=O)c1c(NCc2ccc(C)o2)sc2c1CCC(C)C2 (stereo not drawn) | 0 | 
16 | Cc1cccc(-n2nnnc2S(C)(=O)=O)c1 |  | 1.47 µM (active)
17 | COc1cc2cc(CNc3ccc(C)cc3)c(=O)n(CC(=O)Nc3ccc(F)cc3F)c2cc1OC | -16.6 | 
18 | CCCCCC(=O)Nc1ccc(NC(=O)c2cc3ccccc3o2)c(OC)c1 |  | 18.5 µM (active)
19 | COc1ccc(-c2cc(C(=O)Nc3ccc4c(c3)OCO4)no2)cc1 | -7.44 | 

Row | SMILES | activity, negative = inhibition [%] | Potency
20 | CCN(CC)CCn1c(=N)n(CCOc2ccccc2Cl)c2ccccc21 |  | 3.69 µM (active)
21 | CCCS(=O)(=O)c1ncc(Cl)c(C(=O)N2CCN(c3ccc(OC)cc3)CC2)n1 | 0 | 
22 | CCOC(=O)c1nc(Nc2ccc(C(=O)OC(C)C)cc2)c2ccccc2n1 | 18.7 | 
23 | COc1cc(NC(=O)Cn2ccc3ccccc3c2=O)cc(OC)c1OC | -20.1 | 
24 | COc1ccccc1N1CCN(C(=O)c2cnc(N3CCCCC3)c3ccccc23)CC1 |  | 5.85 µM (active)
25 | CCN(CC)CCCNC(=O)c1ccc(-c2nc(CN3CCc4ccccc43)c(C)o2)cc1 |  | 13.1 µM (active)
26 | CCc1nn(CC(=O)NCc2ccccc2Cl)c(=O)c2cccn12 |  | 3.29 µM (active)
27 | COc1ccc(C(=O)NCC(c2ccc(Cl)cc2)N2CCCCC2)cc1 (stereo not drawn) | -16.4 | 
28 | COc1ccc(Cn2c(C(=O)O)c(CNCc3ccccc3F)c3ccc(OC)cc32)cc1 | -12.4 | 
29 | Cc1ccccc1Nc1c(-c2ccc(Cl)s2)nc2cccc(C)n12 | 15.5 | 
30 | Cc1cccc(NC(=O)CSc2nc3ccccc3c3nc(CCn4cncc4C)nn23)c1 | -11.5 | 
31 | CC(C)(C)c1ccc(C(=O)N2CCCCC2CCN2CCCCC2)cc1 (stereo not drawn) | -14.5 | 
32 | CCCc1cc(N2CCN(c3ccccc3)CC2)n2cnnc2n1 | -1.92 | 
33 | CSc1ccccc1NC(=O)CCS(=O)(=O)c1nc(-c2cccs2)cc(C(F)(F)F)n1 | 3.05 | 
34 | COc1cc(CNc2ccc3c(c2)ncn3C(C)C)cc(OC)c1OC | -19.3 | 
35 | COc1c(C)cc(Br)cc1C(=O)Nc1ccc(-c2nc3ncccc3o2)cc1 | 3.45 | 
36 | CCOc1cc(CNCCSc2nnnn2-c2ccccc2)ccc1OC | -2.4 | 
37 | Cc1ccc(NC(=O)c2c(C)oc3ccc(O)c(CN4CCCCCC4)c23)c(C)c1 | 1.43 | 
38 | COc1ccc(NC(=O)CCCN2C(=O)CCn3nc(-c4cn(C)c5ccccc45)cc32)cc1 | 0.526 | 
